Compounds with a hit are over-represented: about 28% of the library has one in this group of screens.
CYP2C19 act – activators of human cytochrome P450 2C19. activation factor at 5 µM. recombinant CYP2C19, luciferin-H EGE luminescence; hits give high values; 0 = fully inhibited enzyme, 1 = untreated enzyme. 96,000 tested, under 10 active;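 active = activation factor of at least 2 at 5 µM in the primary screen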
Target sequence (P33261 whole entry, looked up): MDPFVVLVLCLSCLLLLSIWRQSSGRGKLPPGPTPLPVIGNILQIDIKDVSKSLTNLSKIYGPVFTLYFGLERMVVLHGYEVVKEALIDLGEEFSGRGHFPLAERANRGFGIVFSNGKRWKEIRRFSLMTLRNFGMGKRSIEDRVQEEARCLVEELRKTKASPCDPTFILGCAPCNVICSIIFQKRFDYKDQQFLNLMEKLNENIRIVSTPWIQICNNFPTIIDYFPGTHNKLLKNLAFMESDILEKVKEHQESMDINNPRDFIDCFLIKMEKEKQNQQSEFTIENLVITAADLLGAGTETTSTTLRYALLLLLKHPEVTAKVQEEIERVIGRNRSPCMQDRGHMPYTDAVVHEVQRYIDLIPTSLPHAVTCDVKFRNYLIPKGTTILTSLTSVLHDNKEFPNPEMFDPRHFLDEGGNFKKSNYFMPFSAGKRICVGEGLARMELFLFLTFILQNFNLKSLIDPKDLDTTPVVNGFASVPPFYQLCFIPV
CYP2C9 activ – activators of human CYP2C9. AID 1024. recombinant CYP2C9, luciferin-H conversion, luminescence; hits give high values; factor 1 = untreated enzyme, 0 = blocked. activation factor at 5 µM. 96,000 tested, 1.4% active;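 active = activation factor of 2 or more for CYP2C9 at a 5 µM dose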
CYP2C9 inh – inhibitors of human CYP2C9 | P11712 | CYP2C9 Supersomes, luciferin-H conversion, luminescence | inhibition, % at 5 µM | 96,000 tested, 20% active | AID 777;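 active = blocking of liver enzyme CYP2C9 beyond about 50% at 5 µM, limit read from the data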
PLK1 PBD inh – blocks phosphopeptide binding to human Plk1 polo box domain; Plk1 PBD phosphopeptide binding, fluorescence polarization; 97,000 tested, 0.13% active; P53350; inhibition, %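 (tested at about 20 µM)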; in the data active = inhibition above about 34%, passing the limit was not always enough
PLK1 inh – inhibitors of human PLK1 kinase; recombinant PLK1 kinase, TR-FRET peptide phosphorylation; 97,000 tested, 0.53% active; AID 619; inhibition, % at 10 µM; P53350;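 active = inhibition of 50% or more in the single-concentration screen; inactive = inhibition below 50%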
CYP2C19 inh – blocks human cytochrome P450 2C19 | P33261 | 96,000 tested, 21% active | AID 778 | inhibition, % at 5 µM | CYP2C19 Supersomes, luciferin-H EGE luminescence, 30 min;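 active = CYP2C19 inhibition above a set limit at 5 µM in the primary screen, cut at about 50% in these data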
Of the large screens only hits and unclear results are named; the others gave an inactive call.

COC(=O)[C@H](Cc1ccccc1)NC(=O)Nc1ccc(C)cc1	CYP2C19 inh 65.8
O=c1c2ccccc2[nH]c(=S)n1Cc1cccnc1	CYP2C19 inh 81.5 (no result: PLK1 PBD inh, PLK1 inh)
O=C(CCNS(=O)(=O)c1cccc2nsnc12)N1CCN(c2ccccn2)CC1	CYP2C19 inh 66
COc1ccc(C(=O)N2CCN(Cc3ccccc3C)CC2)cc1OC	none
CCn1cnc2sc(C)c(C)c2c1=O	none
CCOC(=O)/C(N=Nc1ccc(F)cc1)=C(/O)c1ccc([N+](=O)[O-])cc1	none
O=C(CCc1ccccc1)Nc1nc2nc(-c3ccccc3)cc(=O)n2[nH]1	none
O=c1c2ccccc2nc(-c2ccccc2)n1CCCN1CCOCC1	none
CN(C(=O)/C(N=Nc1cccc(C(F)(F)F)c1)=C(\O)C(F)(F)F)c1ccccc1	CYP2C9 inh 80, CYP2C19 inh 82
CCCc1cc(=O)n2[nH]c(NCc3c(F)cccc3Cl)nc2n1	none
O=C(Nc1cccc2ccccc12)/C(=C/c1ccc([N+](=O)[O-])cc1)NC(=O)c1ccccc1	none
CCN(CC)c1ccc(NC(=O)/C=C\c2ccccc2Cl)cc1	CYP2C9 activ 2.3, CYP2C19 inh 71
CCOc1ccc2c(c1)c(C(C)=O)c(C)n2-c1ccccc1	CYP2C9 inh 99, CYP2C19 inh 99
c1ccc(COc2ccc(Oc3nc(N4CCCCC4)nc(N4CCOCC4)n3)nn2)cc1	CYP2C9 inh 59, CYP2C19 inh 88
O=C(OCC(=O)N1CCCCCC1)c1cccs1	none
CCOC(=O)C1CCN(C(c2cc3ccc(C)c(C)c3[nH]c2=O)c2nnnn2C2CCCCC2)CC1 (stereo not given)	CYP2C9 inh 89.7, CYP2C19 inh 80.1
CC1CN(S(=O)(=O)c2cccc(C(=O)NCCCn3ccnc3)c2)CC(C)O1 (stereo not given)	CYP2C9 inh 63
Cc1ccc(S(=O)(=O)Oc2cccc(N3C(=O)C4CC=CCC4C3=O)c2)cc1 (stereo not given)	none
Cc1noc(C)c1COC(=O)c1cc(C)n(-c2ccccc2)c1C	none
Cc1ccc(CNC(=O)CN2C(=O)COc3ccc(C)cc32)cc1	CYP2C19 inh 68.7
Cc1ccnc(SCC(=O)N2CCN(c3cccc(Cl)c3)CC2)n1	CYP2C19 inh 99
COC(=O)c1sc(NC(=O)c2cnccn2)c(C(=O)OC)c1C	none (no result: CYP2C19 act, CYP2C9 activ, CYP2C9 inh, CYP2C19 inh)
COC(=O)c1cccc(NC(=O)C2COc3ccccc3O2)c1 (stereo not given)	CYP2C9 inh 60, CYP2C19 inh 67
COc1ccc2[nH]c(=O)c(CN(C(=O)c3ccccn3)C3CCCCC3)cc2c1	CYP2C9 inh 63
CCCCOc1ccccc1C(=O)NCCCC(=O)O	none
CC(C(=O)NC1CCCC1)N(Cc1ccco1)C(=O)c1snc(C(=O)NC2CCCC2)c1N (stereo not given)	none
O=C(CCS(=O)(=O)Cc1ccccc1)N1CCc2ccccc2C1	none
O=c1cc(-c2ccccc2)nc(SCc2ccccc2)[nH]1	none
O=C(c1ccco1)N1CCN(C(=O)C2Cc3ccccc3CN2S(=O)(=O)c2ccc(F)cc2)CC1 (stereo not given)	CYP2C19 inh 76 (no result: PLK1 PBD inh, PLK1 inh)
CCC(=O)NC(=S)Nc1cccc(C(C)=O)c1	none
O=C(NCCCn1ccnc1)c1ccc2c(c1)OCCO2	CYP2C9 inh 58, CYP2C19 inh 97
CCOc1cc(/C=C2/C(=N)N3OC(C)=CC3=NC2=O)ccc1OCCOc1ccccc1	CYP2C9 inh 62
O=S(=O)(Nc1ccccc1F)c1ccc2nsnc2c1	CYP2C19 inh 63 (no result: PLK1 PBD inh, PLK1 inh)
COc1ccc(Oc2nc(C)nc3c2oc2ccccc23)cc1	none
Fc1ccccc1CSc1nc2ccccc2[nH]1	CYP2C9 inh 85, CYP2C19 inh 100
OC(CCN1CCOCC1)(c1ccc(Cl)cc1)C1CCCCC1 (stereo not given)	none
NC(=O)C(c1ccc(Cl)cc1)c1ccc(Sc2ccc(Cl)cc2)nn1 (stereo not given)	CYP2C19 inh 63.4
COCCn1nnnc1C(C(C)C)N1CCN(C(=O)c2ccco2)CC1 (stereo not given)	none

Assay outcomes from PubChem BioAssay.
